Values joined by “and” are separate entries in the source; they are usually repeats but may differ in a detail not shown here. Identical values can stand only once. Inconclusive results are not listed. Active and inactive are the calls of the source. Unless noted, how the calls were made is not given here.
Columns and labels:
[1] = qHTS profiling of the MIPE4 collection as inhibitors of Plasmodium falciparum (DD2) proliferation (AID 743345); details: P. falciparum Dd2 in erythrocytes, SYBR Green DNA, 72 h; at 28.5 µM (top of the series) unless noted
In short: (§1)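 Erythrocytes infected with P. falciparum (0.3% parasitemia, 2.5% hematocrit) incubated with compounds 72 h at 37 C, 5% CO2. Lysis with saponin/Triton buffer containing SYBR Green I, overnight at room temperature in the dark; DNA fluorescence (485/535 nm) normalised to 0.29 uM artemisinin and DMSO.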

[2] = qHTS profiling of the MIPE4 collection as inhibitors of Plasmodium falciparum (DD2) proliferation (Rep 2) (AID 743346); details: P. falciparum Dd2 in erythrocytes, SYBR Green DNA, 72 h; at 28.5 µM (top of the series) unless noted
In short: as §1

[3] = qHTS profiling of the MIPE4 collection as inhibitors of Plasmodium falciparum (HB3) proliferation (AID 743347);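 further: plate controls were DMSO vehicle wells for no effect and artemisinin wells for full effect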; details: P. falciparum HB3 in erythrocytes, SYBR Green DNA, 72 h; at 28.5 µM (top of the series) unless noted
In short: as §1

[4] = High-throughput drug toxicity screening in the BPDCN cell line Gen2.2 (AID 1224824); details: Gen2.2 BPDCN cells; at 45.8 µM (top of the series) unless noted;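 further: cells exposed to compounds for 48 h before reading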
In short: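 Seed 500 exponentially growing Gen2.2 cells/well; add compounds by pin tool; incubate 48 h, 37 °C, 5% CO2; add CellTiter-Glo, 15 min RT; read luminescence. % activity vs DMSO (100%) and bortezomib (0%).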

[5] = High-throughput drug toxicity screening in the BPDCN cell line Cal-1 (AID 1224825); details: Cal-1 BPDCN cell viability, qHTS; at 45.8 µM (top of the series) unless noted
In short: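 Exponentially growing Cal-1 cells, 500 per well in phenol red-free RPMI with 10% FBS, were exposed to compounds for 48 h at 37 °C, 5% CO2. Viability was read by CellTiter-Glo luminescence and normalised to DMSO (100%) and 9.2 uM bortezomib (0%).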

[6] = qHTS assay for measurement of the activity of small molecule inhibitors on Zika virus induced Caspase-3 activity in human iPSC derived neural progenitor cells (hNPCs) (AID 1224857; active means well fitted curve in the direction sought with a large enough effect; an effect the other way counts as inactive or inconclusive; further: nearly all actives have a fitted effect of over 65% in size; further: potency means the concentration at half of the fitted maximal effect); details: hNPCs ZIKV-induced caspase-3/7, Caspase-Glo luminescence, 6 h; series mostly up to 45.7 µM
In short: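 Pretreat hNPCs with compound 1 h; infect ZIKV 2 FFU/cell; 6 h 37 C, 5% CO2; Caspase-Glo 3/7, 30 min RT; luminescence; normalize to no-virus and virus-only wells.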

[7] = qHTS assay for measurement of the activity of small molecule inhibitors on Zika virus induced Caspase-3 activity in human astrocytoma cells (AID 1224859; active means well fitted curve in the direction sought with a large enough effect; an effect the other way counts as inactive or inconclusive; further: potency means the concentration at half of the fitted maximal effect); details: SNB-19 ZIKV-induced caspase-3/7, luminescence, 6 h; series mostly up to 45.7 µM
In short: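 Human SNB-19 astrocytoma cells in RPMI 1640 with 10% FBS receive compound one hour ahead of Zika virus at 2 FFU/cell. After 6 h infection, caspase-3/7 activity is detected by Caspase-Glo luminescence.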

[8] = qHTS Screen of the MIPE 4.0 Collection Against Ewings Sarcoma (TC32) (AID 1259256; active means well fitted curve in the direction sought with a large enough effect; an effect the other way counts as inactive or inconclusive; further: nearly all actives have a fitted effect of over 45% in size; further: potency means the concentration at half of the fitted maximal effect); details: TC32 Ewing sarcoma viability, CellTiter-Glo, 48 h; series mostly up to 45.8 µM
In short: (§2)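 Compound titrations go onto adherent log-phase cells 4 h after seeding, incubate 48 h at 37C, then CellTiter-Glo luminescence reports viability relative to DMSO and cell-free controls.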

[9] = Identifying Small Molecule Inhibitors of Pancreatic Cancer Stem Cells (A278, Adherent) (AID 1259361; active means well fitted curve in the direction sought with a large enough effect; an effect the other way counts as inactive or inconclusive; further: nearly all actives have a fitted effect of over 35% in size); details: series mostly up to 46.1 µM
In short: (§3)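 Viability is scored by CellTiter-Glo luminescence 48 h after dosing, expressed as percent activity against vehicle and no-cell references. Spheroid formats rely on cells cultured 14 days in stem cell media beforehand.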

[10] = P-glycoprotein substrates identified in KB-8-5-11 adenocarcinoma cell line, qHTS therapeutic library screen (AID 1346987; active means well fitted curve in the direction sought with a large enough effect; an effect the other way counts as inactive or inconclusive; further: nearly all actives have a fitted effect of over 65% in size; further: potency means the concentration at half of the fitted maximal effect); details: KB-8-5-11 (P-gp overexpressing) viability, CellTiter-Glo, 72 h; series mostly up to 44.5 µM
In short: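 P-gp-mediated resistance screen: KB-8-5-11 cells treated 72 h with compounds in dose-response. CellTiter-Glo viability.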

[11] = qHTS profiling of the MIPE4 collection as inhibitors of Plasmodium falciparum (3D7) proliferation (AID 743344);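 further: scaled between DMSO vehicle wells and 0.29 µM artemisinin as full inhibition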; details: P. falciparum 3D7 in erythrocytes, SYBR Green DNA fluorescence, 72 h; at 28.5 µM (top of the series) unless noted
In short: as §1

[12] = Identifying Small Molecule Inhibitors of Pancreatic Cancer Stem Cells (SN12C, Adherent) (AID 1259358; active means well fitted curve in the direction sought with a large enough effect; an effect the other way counts as inactive or inconclusive;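 further: cell survival measured after 48 h of compound exposure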; further: potency means the concentration at half of the fitted maximal effect); details: viability/growth inhibition; series mostly up to 46.1 µM
In short: as §3

[13] = Identifying Small Molecule Inhibitors of Pancreatic Cancer Stem Cells (Panc1, Spheroid) (AID 1259359; active means well fitted curve in the direction sought with a large enough effect; an effect the other way counts as inactive or inconclusive;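 further: potency means the concentration at half of the fitted maximal effect; compound exposure lasted 48 h before reading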); details: Panc1 spheroid cancer stem cell viability
In short: as §3

[14] = P-glycoprotein substrates identified in KB-3-1 adenocarcinoma cell line, qHTS therapeutic library screen (AID 1346986; active means well fitted curve in the direction sought with a large enough effect; an effect the other way counts as inactive or inconclusive; further: nearly all actives have a fitted effect of over 60% in size); details: KB-3-1 parental cells viability, CellTiter-Glo, 72 h; series mostly up to 44.5 µM
In short: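 KB-3-1 parental cells and P-gp-overexpressing KB-8-5-11 (colchicine omitted during assay) plated at 500 cells/well, dosed in dose-response, incubated 72 h at 37 degree C. CellTiter-Glo luminescence read; KB-8-5-11 also tested with tariquidar.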

[15] = qHTS Screen of the MIPE 4.0 Collection Against Ewings Sarcoma (RDES) (AID 1259252; active means well fitted curve in the direction sought with a large enough effect; an effect the other way counts as inactive or inconclusive; further: nearly all actives have a fitted effect of over 35% in size; further: potency means the concentration at half of the fitted maximal effect); details: RD-ES Ewing sarcoma viability, CellTiter-Glo, 48 h; series mostly up to 45.8 µM
In short: as §2

[16] = qHTS Screen of the MIPE 4.0 Collection Against Ewings Sarcoma (TC71) (AID 1259253; active means well fitted curve in the direction sought with a large enough effect; an effect the other way counts as inactive or inconclusive; further: nearly all actives have a fitted effect of over 40% in size; further: potency means the concentration at half of the fitted maximal effect); details: TC71 Ewing sarcoma viability, CellTiter-Glo, 48 h; series mostly up to 45.8 µM
In short: as §2

[17] = qHTS Screen of the MIPE 4.0 Collection Against Ewings Sarcoma (EW8) (AID 1259255; active means well fitted curve in the direction sought with a large enough effect; an effect the other way counts as inactive or inconclusive; further: nearly all actives have a fitted effect of over 35% in size; further: potency means the concentration at half of the fitted maximal effect;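 on viability: 100% = DMSO-treated cells and 0% = medium-only wells without cells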); details: EW8 Ewing sarcoma viability, CellTiter-Glo, 48 h; series mostly up to 45.8 µM
In short: as §2

SMILES	parasite growth remaining, % of DMSO control (lower = more inhibition) [1]	parasite growth, % of control (lower = inhibition) [2]	growth, % of control [3]	cell viability, % of control (lower = more cytotoxic) [4]	viability (% of control) [5]	Potency [6]	Potency [7]	Potency [8]	IC50 (viability decrease) [9]	Potency [10]	parasite growth, % of DMSO control [11]	Potency [12]	Potency [13]	Potency [14]	Potency [15]	Potency [16]	Potency [17]
CCOc1ccc(Nc2nc(-c3c(C)nc4ccccn34)cs2)cc1	17.3%	15.8%	4.43%	11%	7.46%	inactive	inactive	inactive	0.0264 µM (active)	1 nM (active) and 36.6 nM (active)							
CCNc1cc(NC2CCC(O)CC2)nc(Nc2ccc3c(ccn3Cc3ccccc3)c2)n1 (stereo unspecified)	6.69%	15.2%	9.27%	21.8%	2.13%	inactive	inactive	23.5 µM (active)			4.9%						
COc1ncc(-c2ccc3nccc(-c4ccnnc4)c3c2)cc1NS(=O)(=O)c1ccc(F)cc1F	7.55%	6.02%	4.97%	3.44%	3.33%	inactive	inactive		0.118 µM (active)	2.96 µM (active) and 29.1 nM (active)	4.65%	inactive	0.0074 µM (active)				
N#CC1(c2ccc(NC(=O)c3cccnc3NCc3ccncc3)cc2)CCCC1	72.9%	65.6%	23.3%	286%	93.1%	16.6 µM (active)	18.7 µM (active)	inactive		inactive							
CC(C)C[C@H](CC(=O)O)C(=O)N[C@@H](Cc1c[nH]c2ccccc12)C(=O)N[C@@H](C)c1ccccc1	77.8%	57.5%	34.7%	161%	6.64%	inactive	inactive			inactive	79.9%						
CC(C)n1nc(-c2ccc3oc(N)nc3c2)c2c(N)ncnc21		6.88%	4.46%	1.63%	8.31%	inactive	inactive			1.3 nM (active) and 32.6 nM (active)	5.01%						
OC[C@H]1O[C@@H](Oc2cc(O)cc(C=Cc3ccc(O)cc3)c2)[C@H](O)[C@@H](O)[C@H]1O	120%	77.5%		71.3%	60.5%	inactive	inactive			inactive	82.6%			inactive			
COCCOC(=O)C1=C(C)NC2=C(C(=O)CC(c3ccccc3OC)C2)C1c1cccc(O)c1 (stereo unspecified)	9.83%	51.8%		4.78%	5.74%	inactive	inactive			inactive	11.6%						
NC(=O)c1cccc2[nH]c(-c3ccc([C@H]4CCCN4)cc3F)nc12	43.5%	8.83%	2.5%	104%	19.9%	18.7 µM (active)		11.8 µM (active)			5.38%				7.43 µM (active)	14.8 µM (active)	18.7 µM (active)
COC[C@@H](c1ccc(C(F)(F)F)cc1)N1CCN(C2(C)CCN(C(=O)c3c(C)ncnc3C)CC2)C[C@H]1C	84.7%	21.5%	28.5%	7.13%	6.85%	inactive	inactive			inactive	31.8%						
NC(=O)NN=Cc1ccc([N+](=O)[O-])o1		14.3%	13.3%	172%	72.8%	inactive	inactive			inactive	13.6%						
CC(C)C(=O)Nc1ncc(-c2cc(C(F)F)nn2-c2c(Cl)cccc2Cl)s1	13.6%	18.7%	11.3%	113%	6.45%	inactive	inactive			23.1 µM (active)	9.88%						
COc1ccc2c(Oc3ccc(NC(=O)c4c(C)n(CC(C)(C)O)n(-c5ccccc5)c4=O)cc3F)ccnc2c1	60.9%	48.9%	13.8%	16.8%	13.4%	inactive	inactive				18.3%						
CC[C@@H]1C=C(C)C[C@H](C)C[C@H](OC)[C@H]2O[C@@](O)(C(=O)C(=O)N3CCCC[C@@H]3C(=O)O[C@H](C(C)=C[C@@H]3CC[C@H](Cl)[C@H](OC)C3)[C@H](C)[C@@H](O)CC1=O)[C@H](C)C[C@H]2OC	6.74%	17.3%	64.6%	12.7%	20.8%	inactive	inactive			inactive	27.5%			inactive			
CC(=O)N(C)C1(c2ccccc2)CCN(CCC[C@]2(c3ccc(Cl)c(Cl)c3)CCCN(C(=O)c3ccccc3)C2)CC1	7.14%	38.7%	7.98%	9.34%	7.8%	inactive		26.4 µM (active)	9.35 µM (active)	10.5 µM (active) and 13 µM (active)	6.96%	20.9 µM (active)			26.4 µM (active)	20.9 µM (active)	23.5 µM (active)
CCN(CC)CCOc1ccc(C(=C(Cl)c2ccccc2)c2ccccc2)cc1	9.72%	6.97%	9.51%	136%	50.6%	inactive	inactive			inactive	5.06%			inactive			
CC1(C)CCC[C@@]2(C)[C@@H]1CC[C@@]1(C)OC(=O)C[C@H]21		56.5%	64.8%	95%	102%	inactive	inactive			inactive	81.6%						
Cc1ccc(Nc2cc(-c3cccc(N4C(=O)c5ccccc5C4=O)c3)ncn2)cc1NS(C)(=O)=O		76.5%	97.4%	52.3%	13.1%	inactive	inactive			inactive	76.1%			inactive			
COc1ccc(-c2coc3cc(O)ccc3c2=O)cc1		96.3%	92.8%	191%	109%	18.7 µM (active)		inactive		inactive	65.1%				inactive	inactive	inactive
Oc1ccc(C2CCN(c3ccnc4ccccc34)CC2)cc1O	13.2%	11.6%	3.95%	31%	5.01%	inactive	inactive			inactive	6.17%						
CON=C(C(=O)N[C@@H]1C(=O)N2C(C(=O)OCOC(=O)C(C)(C)C)=C(C=Cc3scnc3C)CS[C@H]12)c1csc(N)n1	96%	73%	84.9%	90.5%	115%	inactive	inactive			inactive							
CNC1CCC(N(Cc2cccc(-c3ccncc3)c2)C(=O)c2sc3c(F)ccc(F)c3c2Cl)CC1 (stereo unspecified)	7.02%	23.7%	6.39%	0.6%	0.705%	inactive	inactive				4.87%						
COc1cc2nc(-c3ccc(N4CCN(C)CC4)cc3)nc(NCCN3CCOCC3)c2cc1OC		12.1%	2.87%	1.57%	2.25%	5.9 µM (active)		0.0418 µM (active)		7.31 µM (active)					0.0166 µM (active)	0.132 µM (active)	0.0332 µM (active)

From PubChem BioAssay (NCATS)
